The conditions of test [1]: Ebola virus entry assay, green channel fluorescence.
For test [2] the following is noted: Ebola virus entry assay, blue channel fluorescence.
The conditions of test [3]: Ebola virus entry assay, reporter ratio channel; AC50: Channel type: primary unless noted; outcome: Channel type: primary unless noted.
The conditions of test [4]: Ebola virus entry assay, blue channel (ratio component).
For test [5] the following is noted: Ebola virus entry reporter assay, green channel fluorescence. In general terms: Reporter assays use an easily measured gene product as a stand-in for the process of interest.
The conditions of test [6]: Ebola virus entry cell assay, ratio channel.
A short description of test [7]: Immunotoxin (HA22) sensitization/mitigation study. Vehicle arm (PBS) (AID 1159510). Also: potency is read from the fitted curve at half-maximal effect. Conditions: cancer cells viability with PBS vehicle (HA22 study); series mostly up to 46.1 µM.
A short description of test [8]: Immunotoxin (SS1P) sensitization/mitigation study. Vehicle arm (DMEM) (AID 1159513). Also: potency is read from the fitted curve at half-maximal effect. Conditions: cell viability with vehicle (DMEM); series mostly up to 46.1 µM.
Test [9] can be described thus: qHTS assay for measurement of the activity of small molecule inhibitors on Zika virus induced Caspase-3 activity in human iPSC derived neural progenitor cells (hNPCs) (AID 1224857; active = well fitted curve in the direction sought with a large enough effect; an effect the other way counts as inactive or inconclusive; also: % of control where 0% means no effect; nearly all actives have a fitted effect of over 65% in size). Conditions: hNPCs ZIKV-induced caspase-3/7, Caspase-Glo luminescence, 6 h; series mostly up to 45.7 µM. The gist of the method: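 Cells were plated at 350 per well and grown 16 to 20 hours. Compound pretreatment lasted one hour, after which ZIKV (2 FFU/cell) was added for 6 hours. Percent inhibition was normalized between uninfected and infected controls.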

Test [10] can be described thus: High-throughput drug toxicity screening in the BPDCN cell line Gen2.2 (AID 1224824).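 Also: cells exposed to compounds for 48 h before reading.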 The settings on record: Gen2.2 BPDCN cells; at 45.8 µM (top of the series). In a few lines:
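Gen2.2 cells (500/well) in phenol red-free RPMI with 10% FBS were exposed to compounds for 48 h at 37 °C, 5% CO2. Viability was read by CellTiter-Glo luminescence and normalized to DMSO (100%) and 9.2 uM bortezomib (0%).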

Test [11] is described as follows: qHTS assay for measurement of the activity of small molecule inhibitors on Zika virus induced Caspase-3 activity in human astrocytoma cells (AID 1224859; active = well fitted curve in the direction sought with a large enough effect; an effect the other way counts as inactive or inconclusive;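 also: plate controls were ZIKV-infected untreated cells for no effect and uninfected cells for full effect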). The settings on record: SNB-19 ZIKV-induced caspase-3/7, luminescence, 6 h; series mostly up to 45.7 µM. The gist of the method:
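Percent inhibition of virus-induced caspase-3/7 signal is calculated against uninfected and ZIKV-infected control cells. Cells are SNB-19, infected at 2 FFU/cell for 6 h after 1 h compound exposure.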
For orientation: Quantitative high-throughput screening tests each substance at several concentrations.

A short description of test [12]: qHTS Screen of the MIPE 4.0 Collection Against Ewings Sarcoma (TC71) (AID 1259253; active = well fitted curve in the direction sought with a large enough effect; an effect the other way counts as inactive or inconclusive;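 also: 100% = DMSO-treated cells and 0% = medium-only wells without cells; nearly all actives have a fitted effect of over 40% in size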). Conditions: TC71 Ewing sarcoma viability, CellTiter-Glo, 48 h; series mostly up to 45.8 µM. In a few lines:
(§1)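 Log-phase cells in RPMI with 5% FBS attached for 4 h, then received compounds as a titration for 48 h at 37C, 5% CO2. Viability was read by CellTiter-Glo luminescence and normalized to DMSO and no-cell wells.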

The nature of test [13]: qHTS Screen of the MIPE 4.0 Collection Against Ewings Sarcoma (EW8) (AID 1259255; active = well fitted curve in the direction sought with a large enough effect; an effect the other way counts as inactive or inconclusive; also: nearly all actives have a fitted effect of over 35% in size; also: potency is read from the fitted curve at half-maximal effect;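 as to viability: 100% = DMSO-treated cells and 0% = medium-only wells without cells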). Conditions: EW8 Ewing sarcoma viability, CellTiter-Glo, 48 h; series mostly up to 45.8 µM. In a few lines: as §1
A short description of test [14]: qHTS assay to identify small molecule inhibitors of chordoma cells - UCH-1 (AID 1259355; active = well fitted curve in the direction sought with a large enough effect; an effect the other way counts as inactive or inconclusive; also: % is scaled to controls: 0 for no effect and ±100 for the full control effect; nearly all actives have a fitted effect of over 55% in size). The settings on record: UCH-1 chordoma viability, CellTiter-Glo, 48 h, combination; series mostly up to 46.1 µM. In a few lines: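 Cells (800/well) were seeded and left overnight at 37 C, 5% CO2, then treated with drugs at 15 concentrations plus a combination mix of auranofin, camptothecin, doxorubicin, rubitecan and topotecan. Viability after 48hr was read by CellTiter-Glo luminescence.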

Test [15] can be described thus: qHTS assay to identify small molecule inhibitors of chordoma cells - UCH-2 (AID 1259356; active = well fitted curve in the direction sought with a large enough effect; an effect the other way counts as inactive or inconclusive; also: % is scaled to controls: 0 for no effect and ±100 for the full control effect). The settings on record: UCH-2 chordoma viability, CellTiter-Glo ATP luminescence, 48 h; series mostly up to 46.1 µM.

Inconclusive results are not listed. For some assays here: Results with a measured potency or affinity are listed apart. Active and inactive are the calls of the source.

Take `CCCCNc1ccc(C(=O)OCCOCCOCCOCCOCCOCCOCCOCCOCCOC)cc1`: the outcome in test [1], in test [2], in test [3], in test [4], in test [5] and in test [6] was inactive.
`CC1=C(C(=O)O)N2C(=O)[C@@H](NC(=O)[C@H](N)c3ccccc3)[C@H]2SC1`: the outcome in test [1], in test [2], in [3], in [4], in [5] and in test [6] was inactive.
For the molecule `CCCCC1=NC2(CCCC2)C(=O)N1Cc1ccc(-c2ccccc2-c2nn[nH]n2)cc1`, the molecule was classed as inactive in [1], in [2], in test [3], in test [4], in [5] and in test [6].
Consider `CO[C@@]12[C@H](COC(N)=O)C3=C(C(=O)C(C)=C(N)C3=O)N1C[C@@H]1N[C@@H]12`, for which the call in test [1], in test [2], in test [3], in test [4], in test [5] and in test [6] was inactive.
For the molecule `N=c1nc(N2CCCCC2)cc(N)n1O`, the outcome in test [1], in test [2], in [3], in test [4], in [5] and in [6] was inactive.
Consider `CN/C(=C\[N+](=O)[O-])NCCSCc1ccc(CN(C)C)o1`, for which the result in test [1], in test [2], in test [3], in test [4], in test [5] and in [6] was inactive.
For the molecule `CC(=O)O[C@]1(C(C)=O)CC[C@H]2[C@@H]3C=C(C)C4=CC(=O)CC[C@]4(C)[C@H]3CC[C@@]21C`, the call in test [1], in test [2], in [3], in test [4] and in test [6] was inactive.
Take `O=C(CCCCCCC(=O)Nc1ccccc1)NO`: the outcome in test [1], in test [2], in test [3], in test [4], in [5] and in test [6] was inactive. In addition, the Potency in test [7] is 0.0959 µM (active); in test [8] it was 0.481 µM (active).
For `COc1ccc(Cl)cc1C(=O)NCCc1ccc(S(=O)(=O)NC(=O)NC2CCCCC2)cc1`, the molecule was classed as inactive in [1], in [2], in [3], in test [4] and in [6].
As to `CCC1C(=O)OCC1Cc1cncn1C` (stereo not drawn), the molecule was classed as inactive in [1], in [2], in test [3], in [4], in test [5] and in [6]. The Potency result in [9] was “inactive”.
For `CC1=C(C(=O)O)N2C(=O)[C@@H](NC(=O)[C@H](N)c3ccc(O)cc3)[C@H]2SC1`, the call in [1], in test [2], in test [3], in test [4], in test [5] and in test [6] was inactive.
On to `CC[N+](C)(C)c1cccc(O)c1`, for which the call in test [1], in test [2], in test [3], in test [4], in test [5] and in test [6] was inactive.
Turning to `CC(C)(C)C(=O)OCOP(=O)(COCCn1cnc2c(N)ncnc21)OCOC(=O)C(C)(C)C`, the molecule was classed as inactive in test [1], in test [2], in test [3], in test [4], in [5] and in test [6].
For the molecule `CCOc1ccc2ccccc2c1C(=O)N[C@@H]1C(=O)N2[C@@H]1SC(C)(C)[C@@H]2C(=O)O`, the molecule was classed as inactive in test [1], in [2], in test [3], in [4] and in [6].
As for `C#CCN(C)[C@H](C)Cc1ccccc1`, the result in test [1], in [2], in test [3], in test [4], in test [5] and in test [6] was inactive. The call in test [11] was inactive. In test [10], the cell viability, % of control (lower = more cytotoxic) is 160%. Besides, the Potency entry in [12], in test [13], in test [14] and in test [15] was “inactive” each time.
For `CCCC(=O)Nc1ccc(OCC(O)CNC(C)C)c(C(C)=O)c1` (stereo not drawn), the result in [1], in test [2], in test [3], in test [4], in test [5] and in [6] was inactive.
On to `O=C1CC[C@@]2(O)[C@H]3Cc4ccc(O)c5c4[C@@]2(CCN3CC2CC2)[C@H]1O5`, for which the outcome in test [1], in [2], in [3], in test [4], in test [5] and in test [6] was inactive. Also, the molecule was classed as inactive in test [11]. The cell viability, % of control (lower = more cytotoxic) in test [10] turned out to be 200%. In addition, the Potency entry in [12], in [13], in [14] and in [15] was “inactive” in each case.
With `CC(c1cc2ccccc2s1)N(O)C(N)=O` (stereo not drawn), the call in test [1], in test [2], in [3], in test [4], in test [5] and in test [6] was inactive. Further, the Potency result in test [7] and in [8] was “inactive” throughout.
For `C[N+]1(C)CCC(OC(=O)C(O)(c2ccccc2)C2CCCC2)C1` (stereo not drawn), the outcome in test [1], in test [2], in test [3], in test [4] and in test [6] was inactive.
Regarding `Cc1ccc(-c2nc3ccc(C)cn3c2CC(=O)N(C)C)cc1`, the molecule was called inactive in test [1], in test [2], in [3], in [4], in test [5] and in test [6]. Besides, the result in test [11] was inactive. The Potency result in test [9], in test [14] and in [15] was “inactive” each time.
Regarding `O=P1(NCCCl)OCCCN1CCCl` (stereo not drawn), the molecule was called inactive in [1], in test [2], in [3], in [4], in [5] and in [6]. The result in test [11] was inactive. In addition, in [10], the cell viability, % of control (lower = more cytotoxic) turned out to be 49.3%. In addition, the Potency in test [13] is 20.9 µM (active). The Potency result in [14] and in test [15] was “inactive” throughout.
In the case of `N[C@@H]1C[C@H]1c1ccccc1`, the result in [1], in test [2], in test [3], in test [4], in test [5] and in [6] was inactive. Moreover, the molecule was called inactive in test [11]. In addition, the Potency entry in test [9], in test [14] and in test [15] was “inactive” throughout.

Source of the values: PubChem BioAssay (NCATS).
